Counter-ions that a name gives are not always drawn.
The compounds below were run on Saccharomyces cerevisiae BY4741 SeMeCo community (assay: z-score of subpopulation abundance vs DMSO median, subpopulation auxotrophic for HLM; higher = larger share of this subpopulation than in DMSO controls). Conditions: 10 µM; 24 h; SM minimal medium; subpopulation (auxotrophy): HLM.
Protocol: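 Fluorescent four-plasmid SeMeCo (self-establishing metabolically cooperating S. cerevisiae BY4741 community; plasmids pH-mRuby2, pL-mWasabi, pU-eCFP, pM-TagRFP657) was grown 24 h in minimal SM medium with each Selleck FDA-approved drug at 10 µM in 384-well plates. Cells were fixed and imaged by high-content confocal microscopy. For each auxotrophic subpopulation (and the prototroph), a z-score gives the deviation from the DMSO vehicle-control population median.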

SMILES | z-score of subpopulation abundance
CN1[C@@H]2C[C@@H](OC(=O)[C@H](CO)c3ccccc3)C[C@H]1[C@@H]1O[C@@H]12 [Scopolamine HBr] | -0.52
CN[C@@H]1[C@@H](O)[C@@H](O[C@@H]2[C@@H](O)[C@H](O[C@H]3O[C@H](CN)CC[C@H]3N)[C@@H](N)C[C@H]2N)OC[C@]1(C)O.CN[C@@H]1[C@@H](O)[C@@H](O[C@@H]2[C@@H](O)[C@H](O[C@H]3O[C@H]([C@@H](C)N)CC[C@H]3N)[C@@H](N)C[C@H]2N)OC[C@]1(C)O.CN[C@@H]1[C@@H](O)[C@@H](O[C@@H]2[C@@H](O)[C@H](O[C@H]3O[C@H]([C@@H](C)NC)CC[C@H]3N)[C@@H](N)C[C@H]2N)OC[C@]1(C)O [Gentamicin Sulfate] | 0.75
CN1[C@@H]2CC[C@H]1C[C@@H](OC(=O)C(CO)c1ccccc1)C2 (some centres undefined) [Atropine sulfate monohydrate] | -0.94
Oc1cc(Cl)ccc1Oc1ccc(Cl)cc1Cl [Triclosan] | 1.15
C=CC[C@]1(O)CC[C@H]2[C@@H]3CCC4=CC(=O)CCC4=C3C=C[C@@]21C [Altrenogest] | -0.47
C[N+](C)(C)CCCCCCCCCC[N+](C)(C)C [Decamethonium Bromide] | -0.27
CCN(C)C(=O)Oc1cccc([C@H](C)N(C)C)c1 [Rivastigmine Tartrate] | 0.01
COc1ccc(C(CN(C)C)C2(O)CCCCC2)cc1 (centres undefined) [Venlafaxine HCl] | -0.22
CC(C)=CCOc1c2occc2cc2ccc(=O)oc12 [Imperatorin] | 1.2
COC(=O)C1=CCCN(C)C1 [Arecoline HBr] | 0.28
Cc1cc(O)ccc1Cl [Chlorocresol] | -0.58
COc1ccc(C(CN(C)C)C2(O)CCCCC2)cc1 (centres undefined) [Venlafaxine] | -0.65
NC(=O)CN1CCCC1=O [Piracetam] | 1.38
CC1(C)SC2C(N)C(=O)N2C1C(=O)O (centres undefined) [6-Aminopenicillanic acid] | -0.43
C=CN1CCCC1=O.II [Povidone iodine] | 0.98
CN(C)C(=O)Oc1cccc([N+](C)(C)C)c1 [Neostigmine Bromide] | -0.52
CC[C@@H](C(N)=O)N1CCCC1=O [Levetiracetam] | 0.21

SMILES | z-score of subpopulation abundance
CC(=O)OCC1=C(C(=O)O)N2C(=O)C(N)C2SC1 (centres undefined) [7-Aminocephalosporanic acid] | -0.1
COc1ccc2c3c([nH]c2c1)C(C)=NCC3 [Harmaline] | 2.63
Cn1cc(C2=C(c3cn(C4CCN(Cc5ccccn5)CC4)c4ccccc34)C(=O)NC2=O)c2ccccc21 | -1.27
CC(=O)O[C@H]1C[C@@H]2CC[C@@H]3[C@H](CC[C@@]4(C)[C@H]3C[C@H]([N+]3(C)CCCCC3)[C@@H]4OC(C)=O)[C@@]2(C)C[C@@H]1[N+]1(C)CCCCC1 [Pancuronium dibromide] | -0.05
CN(C)C(=O)Oc1ccc[n+](C)c1 [Pyridostigmine Bromide] | 0.28
N[C@@H]1C[C@H]1c1ccccc1 [Tranylcypromine (2-PCPA) HCl] | 0.39
CC[N+](C)(CC)CCOC(=O)C(O)(c1ccccc1)c1ccccc1 [Methylbenactyzine Bromide] | -1.19
COc1ccc2c(c1)[C@]13CCCC[C@@H]1[C@H](C2)N(C)CC3 [Dextromethorphan hydrobromide hydrate] | 0.03
N#Cc1nn(-c2c(Cl)cc(C(F)(F)F)cc2Cl)c(N)c1[S+]([O-])C(F)(F)F (centres undefined) [Fipronil] | 0
CN(C)[C@@H]1C(=O)C(C(N)=O)=C(O)[C@@]2(O)C(=O)C3=C(O)c4c(O)cccc4[C@@](C)(O)[C@H]3[C@H](O)[C@@H]12 [Oxytetracycline Dihydrate] | -0.22
CN1[C@@H]2CC[C@H]1C[C@@H](OC(=O)[C@H](CO)c1ccccc1)C2 [Hyoscyamine] | 0.11
Oc1cccc2cccnc12 [8-Hydroxyquinoline] | -0.08
O=C(O[C@H]1C[C@H]2CC[C@@H](C1)[N+]21CCCC1)C(O)(c1ccccc1)c1ccccc1 [Trospium chloride] | 0.01
CC[C@@]1(O)C(=O)OCc2c1cc1n(c2=O)Cc2cc3ccccc3nc2-1 [Camptothecin] | -0.76
CN1c2ccccc2C(NCCCCCCC(=O)O)c2ccc(Cl)cc2S1(=O)=O (centres undefined) [Tianeptine sodium] | -0.48
CCCN1C[C@H](CSC)C[C@@H]2c3cccc4[nH]cc(c34)C[C@H]21 [Pergolide Mesylate] | -0.43
C=C[C@H]1CN2CC[C@H]1C[C@H]2[C@H](O)c1ccnc2ccccc12 [Cinchonidine] | -0.4
